Consider 36 compounds from PubChem BioAssay (NCATS).

SMILES strings stand for the structures. “And” between values parts separate entries of the source, which are not always exact repeats. Equal values may be shown once. Inconclusive results are not listed. Entries that show only a call come without a potency. A number with no mark means an inactive call. The source made the active and inactive calls. Unless noted, the call rests on the fitted dose curve; in most records, active means well fitted inhibition curve with a large enough effect; inconclusive means small, poorly fitted or top-dose-only effect; inactive means flat fitted curve, though single readings scatter.

Sequence of Thyroid hormone receptor beta (Homo sapiens) (P10828 whole entry, looked up): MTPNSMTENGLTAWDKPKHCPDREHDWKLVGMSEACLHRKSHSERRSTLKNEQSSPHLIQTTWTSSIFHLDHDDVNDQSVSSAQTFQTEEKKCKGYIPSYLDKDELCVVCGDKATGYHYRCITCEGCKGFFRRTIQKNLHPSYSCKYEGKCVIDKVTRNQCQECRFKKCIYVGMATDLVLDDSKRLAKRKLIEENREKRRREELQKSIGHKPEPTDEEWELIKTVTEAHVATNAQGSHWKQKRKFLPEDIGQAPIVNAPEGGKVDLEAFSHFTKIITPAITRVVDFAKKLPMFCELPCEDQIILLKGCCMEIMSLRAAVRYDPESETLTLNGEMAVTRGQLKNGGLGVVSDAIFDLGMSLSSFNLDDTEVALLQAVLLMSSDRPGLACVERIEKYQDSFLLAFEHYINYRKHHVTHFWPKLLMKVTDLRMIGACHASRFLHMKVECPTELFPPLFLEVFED
Sequence of Luciferin 4-monooxygenase (Photinus pyralis) (P08659 whole entry, looked up): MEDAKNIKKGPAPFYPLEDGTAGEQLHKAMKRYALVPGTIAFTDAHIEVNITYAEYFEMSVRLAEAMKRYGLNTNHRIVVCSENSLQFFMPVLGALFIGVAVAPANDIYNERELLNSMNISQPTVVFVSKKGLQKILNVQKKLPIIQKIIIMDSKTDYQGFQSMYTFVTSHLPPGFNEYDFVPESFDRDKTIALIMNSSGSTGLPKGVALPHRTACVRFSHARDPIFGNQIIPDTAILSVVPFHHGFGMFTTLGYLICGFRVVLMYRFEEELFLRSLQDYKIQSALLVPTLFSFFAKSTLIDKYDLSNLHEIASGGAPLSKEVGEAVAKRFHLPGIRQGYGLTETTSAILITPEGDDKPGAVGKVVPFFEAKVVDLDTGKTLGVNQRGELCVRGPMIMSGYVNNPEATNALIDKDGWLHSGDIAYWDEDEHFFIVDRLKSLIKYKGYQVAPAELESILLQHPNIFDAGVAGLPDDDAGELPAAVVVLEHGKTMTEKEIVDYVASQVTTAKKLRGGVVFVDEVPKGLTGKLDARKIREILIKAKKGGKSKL

One experiment addresses Thyroid hormone receptor beta (Homo sapiens) (UniProt P10828). The experiment can be described thus: qHTS assay for small molecule antagonists of thyroid hormone receptor beta signaling (AID 588547; active means well fitted inhibition curve with a large enough effect in the signal ratio, with a control signal flat, not every such curve was filed as active; the % refers to the signal ratio;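 further: cells stimulated with 0.4 nM T3 agonist during compound exposure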). Particulars: TR-UAS-bla HEK293, beta-lactamase ratio, antagonist mode, 18 h. The method in brief:
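TR-UAS-bla GripTite HEK293 cells in 2% charcoal/dextran FBS medium were preincubated 4 h at 37 C, given compound (0.59 nM to 92 uM) plus 0.4 nM T3 (final) for 18 h, then CCF4 for 2 h at RT; Hill fit gave IC50.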
(In general: Quantitative high-throughput screening tests each substance at several concentrations.)
In the case of `CCCC(=O)c1cc(O)c(O)cc1O`, the activity change % (negative = inhibition) is -21%.

On to `CC(C)C(C)(C)C(C)(C)C(C)(C)S`, for which the activity change % (negative = inhibition) is 1.2% and -6.79%.

For the compound `O=C(NO)c1ccccc1`, the activity change % (negative = inhibition) was -5.82%.

Regarding `Cc1cc(C(C)(C)C)c(O)c(C(C)(C)C)c1`, the activity change % (negative = inhibition) is -7.42%.

As to `CCCCCCCCCCCC[N+](C)(C)Cc1ccccc1`, the activity change % (negative = inhibition) is -19.6%.

On to `COC(=O)c1c(Cl)c(Cl)c(C(=O)OC)c(Cl)c1Cl`, for which the activity change % (negative = inhibition) was 3.31%.

Regarding `CC(C)(C)c1ccc(O)c(O)c1`, the activity change % (negative = inhibition) was -12.4% and -14.4%.

For the compound `O=C(Oc1ccccc1)c1cccc(C(=O)Oc2ccccc2)c1`, the activity change % (negative = inhibition) is 0.996%.

As for `Nc1cccc2c(N)cccc12`, the activity change % (negative = inhibition) was 0% and 7.22%.

On to `COc1cc(C=O)ccc1O`, for which the activity change % (negative = inhibition) is 9.41% and -10.4%.

With `OCc1c[nH]c2ccccc12`, the activity change % (negative = inhibition) was 13%.

On to `CC(=O)OC/C=C(C)/C=C/C=C(C)/C=C/C1=C(C)CCCC1(C)C`, for which the activity change % (negative = inhibition) is 1.82%.

Take `O=C(Oc1ccccc1)c1ccccc1O`: the activity change % (negative = inhibition) is -5.55% and -2.84%.

Consider `CN1C(=O)c2ccccc2C1=O`, for which the activity change % (negative = inhibition) was -4.79%.

For the compound `OCCOCCN1CCN(C(c2ccccc2)c2ccc(Cl)cc2)CC1` (stereo not drawn), the activity change % (negative = inhibition) is -10.5%.

In the case of `CCCCC(CC)COC(=O)c1ccccc1C(=O)O` (stereo not drawn), the activity change % (negative = inhibition) was -5.5% and 6.91%.

In the case of `Cc1ccc(O)cc1`, the activity change % (negative = inhibition) was -4.08%.

Regarding `Brc1ccccc1-c1ccccc1`, the activity change % (negative = inhibition) was -16.6%.

For the compound `C1=CC2C3C=CC(C3)C2C1` (stereo not drawn), the activity change % (negative = inhibition) was 2.01%.

For the next experiment, the target named is Voltage-gated inwardly rectifying potassium channel KCNH2 (Homo sapiens) (UniProt Q12809). The experiment can be described thus: qHTS Assay for Small Molecule Inhibitors of the Human hERG Channel Activity (AID 588834).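 Further: lower thallium flux fluorescence means stronger hERG block; nearly all actives have a fitted effect of over 50% in size.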 Further: potency means the concentration at half of the fitted maximal effect. Particulars: U2OS BacMam hERG, FluxOR thallium flux fluorescence; series mostly up to 92.2 µM. In a few lines: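 U2OS cells BacMam-transduced with hERG, 2000 cells/well, compound ~10 min at 37 °C before stimulation buffer. FluxOR thallium flux fluorescence read kinetically on FDSS; decrease indicates block; AC50 from Hill fits.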
Sequence of Voltage-gated inwardly rectifying potassium channel KCNH2 (Homo sapiens) (Q12809 whole entry, looked up): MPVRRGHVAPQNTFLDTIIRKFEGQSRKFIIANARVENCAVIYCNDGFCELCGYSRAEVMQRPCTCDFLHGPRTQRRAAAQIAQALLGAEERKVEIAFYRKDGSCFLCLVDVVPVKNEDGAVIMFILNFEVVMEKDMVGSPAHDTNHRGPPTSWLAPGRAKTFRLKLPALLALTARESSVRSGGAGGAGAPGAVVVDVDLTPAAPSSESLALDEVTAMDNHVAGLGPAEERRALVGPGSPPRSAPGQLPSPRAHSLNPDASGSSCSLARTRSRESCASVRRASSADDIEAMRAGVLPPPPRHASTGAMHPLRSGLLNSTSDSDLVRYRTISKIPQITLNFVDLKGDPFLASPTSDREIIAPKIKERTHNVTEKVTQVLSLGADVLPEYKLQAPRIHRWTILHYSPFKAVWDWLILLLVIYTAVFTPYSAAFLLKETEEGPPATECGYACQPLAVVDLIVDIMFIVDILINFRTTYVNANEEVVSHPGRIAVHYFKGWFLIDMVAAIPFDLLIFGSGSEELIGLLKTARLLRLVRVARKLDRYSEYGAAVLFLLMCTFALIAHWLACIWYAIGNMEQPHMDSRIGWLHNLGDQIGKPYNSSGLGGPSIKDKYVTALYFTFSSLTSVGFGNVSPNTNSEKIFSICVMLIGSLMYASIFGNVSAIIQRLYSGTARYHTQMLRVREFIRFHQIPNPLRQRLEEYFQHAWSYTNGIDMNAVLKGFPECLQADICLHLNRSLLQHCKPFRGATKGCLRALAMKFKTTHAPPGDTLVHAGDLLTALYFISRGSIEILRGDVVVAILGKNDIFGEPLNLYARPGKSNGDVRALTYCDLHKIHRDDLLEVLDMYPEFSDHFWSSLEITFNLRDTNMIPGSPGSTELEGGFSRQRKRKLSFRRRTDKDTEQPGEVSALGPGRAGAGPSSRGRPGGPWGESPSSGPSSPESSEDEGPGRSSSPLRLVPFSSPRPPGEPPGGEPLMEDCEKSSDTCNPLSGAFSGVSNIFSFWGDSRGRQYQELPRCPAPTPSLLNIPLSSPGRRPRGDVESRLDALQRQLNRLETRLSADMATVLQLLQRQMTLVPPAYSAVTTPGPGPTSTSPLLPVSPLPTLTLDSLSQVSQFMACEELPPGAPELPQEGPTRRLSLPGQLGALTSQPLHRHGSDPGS
In the case of `CCCC(=O)c1cc(O)c(O)cc1O`, the Potency entry was “inactive”.

In the case of `CC(C)C(C)(C)C(C)(C)C(C)(C)S`, the Potency entry is “inactive”.

In the case of `Oc1ccccc1`, the Potency result was “inactive”.

Turning to `Nc1ccc2cc3ccc(N)cc3nc2c1`, the Potency is 12.6 µM (active).

Regarding `O=C(NO)c1ccccc1`, the Potency entry is “inactive”.

Take `CCCCCCCCCCCCCCCC[N+](C)(C)Cc1ccccc1`: the Potency is 22.4 µM (active).

Turning to `CC(NCCC(c1ccccc1)c1ccccc1)c1ccccc1` (stereo not drawn), the Potency is 2.24 µM (active).

Consider `Nc1ncnc2nc[nH]c12`, for which the Potency entry is “inactive”.

Take `CC(C)(C)c1ccc(O)c(O)c1`: the Potency result was “inactive”.

Turning to `NC(N)=NCCCCN=C(N)N`, the Potency result is “inactive”.

`CN1CCCN(C(c2ccccc2)c2ccc(Cl)cc2)CC1` (stereo not drawn): the Potency was 8.91 µM (active).

As to `Nc1cccc2c(N)cccc12`, the Potency result was “inactive”.

With `CN1CCC(Nc2ncc3ncnc(Nc4ccc(F)c(Cl)c4)c3n2)CC1`, the Potency is 12.6 µM (active).

For `C[C@]12CCC(=O)C=C1CC[C@@H]1[C@@H]2[C@@H](O)C[C@@]2(C)[C@H]1CC[C@]2(O)C(=O)COC(=O)CCC(=O)O`, the Potency result is “inactive”.

With `COc1cc(C=O)ccc1O`, the Potency entry was “inactive”.

`Nc1c2ccccc2nc2ccccc12`: the Potency result is “inactive”.

On to `OCc1c[nH]c2ccccc12`, for which the Potency entry was “inactive”.

For `CC(=O)OC/C=C(C)/C=C/C=C(C)/C=C/C1=C(C)CCCC1(C)C`, the Potency result was “inactive”.

As to `CCCCC(CC)COC(=O)c1ccccc1C(=O)O` (stereo not drawn), the Potency entry was “inactive”.

`c1ccc2occc2c1`: the Potency entry is “inactive”.

For the compound `Cc1ccc(O)cc1`, the Potency result was “inactive”.

For the compound `C1=CC2C3C=CC(C3)C2C1` (stereo not drawn), the Potency entry was “inactive”.

For `COc1cccc2c1[C@@H]1CN(CCCCn3c(=O)[nH]c4c(sc5ncc(-c6ccccc6)nc54)c3=O)C[C@@H]1CO2`, the Potency was 5.01 µM (active).

`Nc1ccc(O)cc1`: the Potency result was “inactive”.

With `O=[N+]([O-])c1ccc(O)c2ncccc12`, the Potency result is “inactive”.

For the next experiment, the target named is Luciferin 4-monooxygenase (Photinus pyralis) (UniProt P08659). The experiment can be described thus: Biochemical firefly luciferase enzyme assay for NPC (AID 624030).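 Further: purified P. pyralis luciferase at 10 nM with luciferin and ATP substrate; nearly all actives have a fitted effect of over 70% in size.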 Particulars: purified P. pyralis luciferase, luminescence, 5 min; series mostly up to 58.6 µM. In a few lines:
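Counter-screen for direct inhibition of the luciferase enzyme by approved-drug library compounds, run at 10 nM enzyme in 50 mM Tris acetate (final). Luminescence was read within 5 min of enzyme-buffer addition and normalized to PTC124 versus DMSO (0%).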
On to `CC(C)C(C)(C)C(C)(C)C(C)(C)S`, for which the Potency result was “inactive”.

Turning to `Oc1ccccc1`, the Potency result is “inactive”.

As for `Nc1ccc2cc3ccc(N)cc3nc2c1`, the Potency entry was “inactive”.

On to `O=C(NO)c1ccccc1`, for which the Potency result was “inactive”.

For `CCCCCCCCCCCCCCCC[N+](C)(C)Cc1ccccc1`, the Potency result was “inactive”.

For `Cc1cc(C(C)(C)C)c(O)c(C(C)(C)C)c1`, the Potency result was “inactive”.

With `CC(NCCC(c1ccccc1)c1ccccc1)c1ccccc1` (stereo not drawn), the Potency entry was “inactive”.

Regarding `CCCCCCCCCCCC[N+](C)(C)Cc1ccccc1`, the Potency result is “inactive”.

With `Nc1ncnc2nc[nH]c12`, the Potency result was “inactive”.

As to `COC(=O)c1c(Cl)c(Cl)c(C(=O)OC)c(Cl)c1Cl`, the Potency result was “inactive”.

Regarding `NC(N)=NCCCCN=C(N)N`, the Potency result is “inactive”.

Turning to `CN1CCCN(C(c2ccccc2)c2ccc(Cl)cc2)CC1` (stereo not drawn), the Potency result was “inactive”.

As to `Nc1cccc2c(N)cccc12`, the Potency entry is “inactive”.

With `CN1CCC(Nc2ncc3ncnc(Nc4ccc(F)c(Cl)c4)c3n2)CC1`, the Potency entry was “inactive”.

For `C[C@]12CCC(=O)C=C1CC[C@@H]1[C@@H]2[C@@H](O)C[C@@]2(C)[C@H]1CC[C@]2(O)C(=O)COC(=O)CCC(=O)O`, the Potency result was “inactive”.

`COc1cc(C=O)ccc1O`: the Potency result was “inactive”.

As to `Nc1c2ccccc2nc2ccccc12`, the Potency entry is “inactive”.

Regarding `O=C(c1ccccc1)c1ccccc1`, the Potency entry was “inactive”.

For `CC(=O)OC/C=C(C)/C=C/C=C(C)/C=C/C1=C(C)CCCC1(C)C`, the Potency result was “inactive”.

Take `O=C(Oc1ccccc1)c1ccccc1O`: the Potency result is “inactive”.

As to `CN1C(=O)c2ccccc2C1=O`, the Potency result is “inactive”.

With `CCCCCCCCCCCCCCCC[n+]1ccccc1`, the Potency entry was “inactive”.

As for `OCCOCCN1CCN(C(c2ccccc2)c2ccc(Cl)cc2)CC1` (stereo not drawn), the Potency entry was “inactive”.

On to `Cc1ncc(CO)c(CO)c1O`, for which the Potency entry was “inactive”.

As for `c1ccc2occc2c1`, the Potency entry was “inactive”.

In the case of `Brc1ccccc1-c1ccccc1`, the Potency result was “inactive”.

As to `C1=CC2C3C=CC(C3)C2C1` (stereo not drawn), the Potency result was “inactive”.

`COc1cccc2c1[C@@H]1CN(CCCCn3c(=O)[nH]c4c(sc5ncc(-c6ccccc6)nc54)c3=O)C[C@@H]1CO2`: the Potency entry is “inactive”.

In the case of `O=[N+]([O-])c1ccc(O)c2ncccc12`, the Potency entry is “inactive”.
